# Many of the other results were omitted from the sample, so hits are more common in it than they were.
# IL1B secr inh: inflammasome signaling inhibition, IL-1 beta readout; THP-1 LPS/ATP IL-1B secretion, AlphaLISA, 16 h; hits give low values; activity change, % at 57.5 µM; actives 4.7% (n = 360,000); in the data active = activity change below about -50%; inconclusive = mostly about -30% to -49%
#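 Secreted IL-1B measured by AlphaLISA bead assay after 16 h compound exposure of THP-1 cells; compounds (final up to 57.5 uM) added 1 h before LPS (250 ng/mL) and ATP (1.25 mM) stimulation; lower signal means less secretion.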
# ALOX12 inh: inhibitors of human 12S-lipoxygenase ALOX12; purified 12hLO, xylenol orange hydroperoxide absorbance; P18054; actives 1.1% (n = 580,000); Potency, µM (series often up to 108 µM), inactives show top-dose activity change, negative = inhibition, most hits filed as inhibitors; note: potency is the fitted concentration of half-maximal effect
# Target sequence (P18054 whole entry, looked up): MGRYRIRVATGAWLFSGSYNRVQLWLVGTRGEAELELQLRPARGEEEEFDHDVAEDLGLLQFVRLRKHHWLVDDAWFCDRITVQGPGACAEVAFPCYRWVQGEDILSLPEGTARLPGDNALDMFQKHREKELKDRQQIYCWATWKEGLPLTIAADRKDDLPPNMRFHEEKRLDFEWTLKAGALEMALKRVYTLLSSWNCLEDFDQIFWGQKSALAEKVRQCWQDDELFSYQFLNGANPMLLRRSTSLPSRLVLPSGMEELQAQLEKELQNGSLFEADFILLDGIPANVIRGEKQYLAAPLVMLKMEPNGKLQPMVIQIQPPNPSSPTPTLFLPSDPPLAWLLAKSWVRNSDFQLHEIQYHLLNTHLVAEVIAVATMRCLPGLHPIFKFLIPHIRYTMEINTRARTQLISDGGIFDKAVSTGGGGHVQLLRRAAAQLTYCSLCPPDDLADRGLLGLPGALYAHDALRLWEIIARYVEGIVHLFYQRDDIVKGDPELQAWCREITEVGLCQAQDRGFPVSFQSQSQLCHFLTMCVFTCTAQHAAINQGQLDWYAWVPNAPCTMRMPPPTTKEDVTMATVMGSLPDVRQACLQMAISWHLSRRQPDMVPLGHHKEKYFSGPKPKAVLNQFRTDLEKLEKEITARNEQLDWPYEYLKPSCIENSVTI
#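 Purified human 12hLO (150 nM final) in 25 mM Hepes, 0.01% Triton X-100, pH 7.0 was preincubated 15 min at room temperature with compound. Then 40 uM arachidonic acid was added, 30 min. Hydroperoxide was read by Fe-XO absorbance ratio 573/405 nm.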
# TDP1 cell CPT: DT40-hTDP1 cell growth loss with CPT | chicken DT40 Tdp1-/-;hTDP1 cells + 20 nM CPT, ATP luminescence, 48 h | Potency, µM (top dose mostly 46.2 µM), for the others: top-dose activity change, negative = growth inhibition, actives largely listed as inhibitors | actives 12% (n = 420,000); note: potency is the fitted concentration of half-maximal effect; nearly all actives have a fitted effect of over 55% in size
#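 Chicken DT40 Tdp1-/- cells stably complemented with human TDP1 were seeded at 400 cells/well in medium containing 20 nM camptothecin, exposed to pin-transferred compounds, and grown at 37 °C for at least 48 hr. Viability was read as ATP luminescence.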
# HT1080-NT tox: kills 2HG-producing HT-1080-NT fibrosarcoma cells; HT-1080-NT fibrosarcoma viability, CellTiter-Glo ATP luminescence, 48 h; Potency, µM (highest dose often 46.1 µM), for inactives: top-dose activity, negative = less viability, actives largely listed as cytotoxic; actives 1.6% (n = 360,000);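 note: NT is the 2HG producing partner of a matched IDH1 knockdown line; potency is the fitted concentration of half-maximal effect; 0% = DMSO-treated cells and -100% = media-only wells without cells; nearly all actives have a fitted effect of over 55% in size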
#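 Read-out is CellTiter-Glo luminescence after 10 minutes at room temperature, following 48 hours' compound treatment of HT-1080-NT cells (750 cells/well, RPMI, 5% FBS, 37 degrees C).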
# HT1080 IDH1KD tx: HT-1080 IDH1 knockdown cell toxicity (counter line) | HT-1080 IDH1 knockdown viability, ATP luminescence, 48 h | Potency, µM (titrated, usually from 46.1 µM), inactives show at the highest dose activity, negative = toxicity, hits mostly cytotoxic | actives 2% (n = 360,000);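 note: potency is the fitted concentration of half-maximal effect; 0% = DMSO wells and -100% = cell-free medium wells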
#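 IDH1KD HT-1080 cells, 750/well, RPMI + 5% FBS; compound pinned after 2 h settling; 48 h, 37 °C; CellTiter-Glo luminescence; % activity normalised to DMSO and no-cell wells; curves fitted, classed by r2 and efficacy.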
# TDP1 cell noCPT: qHTS for Inhibitors of human tyrosyl-DNA phosphodiesterase 1 (TDP1): qHTS in cells in absence of CPT; Potency, µM (highest dose often 46.2 µM), inactives show at the highest dose activity change, negative = growth inhibition, usual class: inhibitors; actives 15% (n = 420,000); DT40 Tdp1-/- hTDP1 cells, no CPT, ATP luminescence, 48 h; note: potency is the fitted concentration of half-maximal effect; nearly all actives have a fitted effect of over 55% in size
#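 A cellular qHTS used chicken DT40 cells lacking endogenous Tdp1 but carrying stably transfected human TDP1. Compounds were applied without camptothecin, and cell growth kinetics were judged by ATP-dependent luminescence after ≥48 hr.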
# * = called active by the depositor; ? = inconclusive; . = no result shown; [ ] = remark or other dose. Unless noted, calls come from the whole dose curve; as a rule, active = well fitted curve in the direction sought with a large enough effect; inconclusive = small, poorly fitted or top-dose-only effect, or another doubt; inactive = no such curve, though single readings can be large; an effect the other way counts as inactive or inconclusive. Unless noted, % is set by controls: 0 for no effect and ±100 for the full control effect.
SMILES,IL1B secr inh,ALOX12 inh,TDP1 cell CPT,HT1080-NT tox,HT1080 IDH1KD tx,TDP1 cell noCPT
Cc1ccc(S(=O)(=O)N2CCCCC2)cc1NC(=O)COC(=O)C1(C)CC1(Cl)Cl (stereo unspecified),8,25%,0%,4%,-1%,-20%
C/C(=N\NC(=O)c1ccc(O)cc1)c1cccc(NC(=O)c2ccccc2C)c1,-7,-5%,?,1%,-7%,23µM*
CCCCNc1c(-c2cccc(-c3ccc(OC)cc3)c2)nc2cc(C)ccn12,-71*,?,16µM*,?,?,18µM*
CN1CCC(=C(c2ccccc2)c2ccc(Br)cc2)CC1,-27,?,?,-4%,-1%,16µM*
COc1ccc(Nc2cc(C(=O)NCCCN(C)Cc3ccccc3)c3ccccc3n2)cc1OC,.,?,23µM*,.,.,21µM*
COc1cc(-c2nnc(NC(=O)CS(=O)(=O)c3ccc(C)cc3)o2)cc(OC)c1OC,13,-4%,-2%,4%,0%,-1%
COC1C(=O)N(C2CCN(C(=O)NC3CCCCC3)CC2)C12CCOCC2 (stereo unspecified),.,29%,.,.,.,.
COc1ccc(/C=N\NC(=O)c2ccccc2Br)cc1COc1ccc(F)cc1,10,-56%,?,0%,-1%,18µM*
Nc1cc2ccncc2c2ccccc12,?,0%,?,-7%,0%,10µM*
O=C(CN1C(=O)CCC1=O)NNc1ccc2ccccc2c1,19,?,-9%,2.9µM*,2.3µM*,-13%
CCN(CC)c1ccc(/C=N/NC(=S)NCc2ccc(OC)cc2)cc1,?,?,-17%,-8%,-18%,?
CC(C)c1ccc(NC(=O)c2cc3n(n2)CC(c2ccc(Cl)cc2)OC3)cc1 (stereo unspecified),.,6%,.,.,.,.
Cc1cccc(N2CCN(C(=O)c3cccc(N4C(=O)C5CC=CC(C)C5C4=O)c3)CC2)c1C (stereo unspecified),-13,-7%,?,1%,-14%,23µM*
O=C(CCn1ccnc1)N1CCC2(CCC(=O)N(CC3CC3)CC2)CC1,.,13%,.,.,.,.
O=C(Nc1ccccc1O)c1ccc[n+]([O-])c1,.,10%,.,.,.,.
CC1(C(=O)NS(=O)(=O)Cc2ccccc2C(F)(F)F)CCN1C(=O)c1ccccc1 (stereo unspecified),26,-8%,-29%,-3%,13%,-7%
CCOC(=O)c1c(C)[nH]c(CCC(=O)NCc2ccccc2C)c1C,.,-25%,?,.,.,13µM*
CCOC(=O)COc1ccc2cc(C(=O)OCC)c(=O)oc2c1,-80*,6%,-16%,10%,5%,-14%
CN(C)c1cc2c(c(N(C)C)c1)C(=O)c1ccccc1C2=O,-50*,0%,?,-18%,?,?
O=C(NCCN1CCOCC1)c1cccc2c1C(=O)c1ccc(N3CCCC3)cc1S2(=O)=O,1,-15%,5%,23%,6%,-7%
CCOC(=O)c1c(C)oc2nc(C)nc(NCC3CCN(Cc4ccc(F)cc4)CC3)c12,.,-24%,-29%,.,.,?
O=CNNC(=S)Nc1cc(Cl)cc(Cl)c1,.,12%,.,.,.,.
CCN1CCN(c2ncnc3scc(-c4ccc(C)c(C)c4)c23)CC1,?,-10%,?,?,-27%,18µM*
CC(C)(C)c1ccc(NC(=O)CON=C(N)c2ccccc2)cc1,8,-2%,?,-1%,-1%,29µM*
Cc1oc(-c2ccccc2)nc1CC(=O)Nc1ccc(F)c(F)c1F,.,-13%,.,.,.,.
SMILES,IL1B secr inh,ALOX12 inh,TDP1 cell CPT,HT1080-NT tox,HT1080 IDH1KD tx,TDP1 cell noCPT
O=C(NCc1ccccc1)C12CN(Cc3ccccc3)CC1C(c1ccc([N+](=O)[O-])cc1)=NO2 (stereo unspecified),?,?,?,2%,-2%,?
Nc1ncnc(Sc2ccc(Cl)cc2)c1[N+](=O)[O-],?,-16%,4.6µM*,-3%,-14%,5.8µM*
COc1cc(NC(=O)Cn2nc(C(F)(F)F)c3c2CCCC3)c(OC)cc1Cl,.,?,21µM*,.,.,16µM*
CCCN1Cc2cccc(C(=O)Nc3ccc(CN4CCCC4)cc3)c2C1=O,-56*,-15%,-3%,-8%,-25%,23µM*
Cc1cccc(C(C)(C)C)c1OCCCCN1CCCC1,-21,?,?,-20%,?,23µM*
Cc1nc(-c2cn(C3CCCN(C(=O)c4ccc(C(C)(C)C)cc4)C3)nn2)no1 (stereo unspecified),.,7%,.,.,.,.
Clc1ccc(CN2CC[C@H]3C=CCc4cccc(c43)C2)cc1,18,-3%,?,-9%,-16%,21µM*
O=c1[nH]c2ccccc2c(=O)c2ccccc12,-17,-16%,-7%,-1%,-4%,-25%
COc1cccc(-c2nc3nc(C)cc(C)n3c2NC2CCCC2)c1,-11,21%,?,-2%,1%,?
O=S1(=O)N[C@H](Cc2ccccc2)COc2cc(F)ccc21,.,0%,.,.,.,.
COc1cc(NC(=O)CN(c2cc(C)cc(C)c2)S(=O)(=O)c2c(C)noc2C)cc(OC)c1,-5,10%,18µM*,0%,-5%,?
O=C(NCc1nc(-c2ccc(C(F)(F)F)cc2)no1)Nc1ccc(OC(F)(F)F)cc1,-90*,271%,?,26µM*,?,8.2µM*
CS(=O)(=O)c1ccc(Nc2nc(C(N)CCc3ccccc3)cs2)cc1 (stereo unspecified),-2,11%,23µM*,?,?,21µM*
O=C(/C=C/c1c(F)cccc1Cl)c1ccc(O)cc1,?,?,?,?,?,23µM*
Cc1ccc(Cn2c(C(C)Nc3nc(C)cs3)nc3cc(Cl)c(Cl)cc32)cc1 (stereo unspecified),16,?,?,-23%,0%,?
